Screening data (PubChem BioAssay)
HT1080 IDH1KD tx = qHTS for induction of synthetic lethality in tumor cells producing 2HG: qHTS for the HT-1080-IDH1KD cell line. HT-1080 IDH1 knockdown viability, ATP luminescence, 48 h. hit rate 2% among 360,000. Potency, µM (doses to about 46.1 µM), inactives show at the top dose activity, negative = toxicity, most hits filed as cytotoxic;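 note: potency is the fitted concentration of half-maximal effect; 0% = DMSO wells and -100% = cell-free medium wells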
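CellTiter-Glo luminescence after 48 h compound exposure at 37 degrees C of IDH1-knockdown HT-1080 cells in 5% FBS RPMI. %Activity scaled between DMSO wells and cell-free media wells, with curves fitted and assigned curve classes.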
TDP1 cell CPT = qHTS for Inhibitors of human tyrosyl-DNA phosphodiesterase 1 (TDP1): qHTS in cells in presence of CPT. chicken DT40 Tdp1-/-;hTDP1 cells + 20 nM CPT, ATP luminescence, 48 h. Potency, µM (doses to about 46.2 µM), for inactives: at the top dose activity change, negative = growth inhibition, usual class: inhibitors. hit rate 12% among 420,000; note: potency is the fitted concentration of half-maximal effect; nearly all actives have a fitted effect of over 55% in size
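Chicken DT40 Tdp1-/- cells stably complemented with human TDP1 were seeded at 400 cells/well in medium containing 20 nM camptothecin, exposed to pin-transferred compounds, and grown at 37 °C for at least 48 hr. Viability was read as ATP luminescence.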
IL1B secr inh = qHTS for Inhibitors of Inflammasome Signaling: IL-1-beta AlphaLISA Primary Screen; THP-1 LPS/ATP IL-1B secretion, AlphaLISA, 16 h; stronger effect = lower value; hit rate 4.7% among 360,000; activity change, % at 57.5 µM; in the data active = activity change below about -50%; inconclusive = mostly about -30% to -49%
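Secreted IL-1B measured by AlphaLISA bead assay after 16 h compound exposure of THP-1 cells; compounds (final up to 57.5 uM) added 1 h before LPS (250 ng/mL) and ATP (1.25 mM) stimulation; lower signal means less secretion.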
TDP1 cell noCPT = qHTS for Inhibitors of human tyrosyl-DNA phosphodiesterase 1 (TDP1): qHTS in cells in absence of CPT. DT40 Tdp1-/- hTDP1 cells, no CPT, ATP luminescence, 48 h. Potency, µM (doses to about 46.2 µM), for the others: at the highest dose activity change, negative = growth inhibition, most hits filed as inhibitors. hit rate 15% among 420,000. AID 686978, 2013; note: potency is the fitted concentration of half-maximal effect; nearly all actives have a fitted effect of over 55% in size
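Growth kinetics read by CellTiter-Glo luminescence after ≥48 hr at 37 °C. Cells: DT40 Tdp1-/- stably carrying human TDP1, 400 per well, compound exposure in the absence of CPT (DMSO vehicle).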
ALOX12 inh = Primary qHTS assay for inhibitors of human arachidonate 12S-lipoxygenase (ALOX12): Round 2. Polyunsaturated fatty acid lipoxygenase ALOX12 (Homo sapiens), P18054. purified 12hLO, xylenol orange hydroperoxide absorbance. Potency, µM (doses to about 108 µM), inactives show at the highest dose activity change, negative = inhibition, hits mostly inhibitors. hit rate 1.1% among 580,000. AID 1671190, 2021; note: potency is the fitted concentration of half-maximal effect
Target sequence (P18054 whole entry, looked up): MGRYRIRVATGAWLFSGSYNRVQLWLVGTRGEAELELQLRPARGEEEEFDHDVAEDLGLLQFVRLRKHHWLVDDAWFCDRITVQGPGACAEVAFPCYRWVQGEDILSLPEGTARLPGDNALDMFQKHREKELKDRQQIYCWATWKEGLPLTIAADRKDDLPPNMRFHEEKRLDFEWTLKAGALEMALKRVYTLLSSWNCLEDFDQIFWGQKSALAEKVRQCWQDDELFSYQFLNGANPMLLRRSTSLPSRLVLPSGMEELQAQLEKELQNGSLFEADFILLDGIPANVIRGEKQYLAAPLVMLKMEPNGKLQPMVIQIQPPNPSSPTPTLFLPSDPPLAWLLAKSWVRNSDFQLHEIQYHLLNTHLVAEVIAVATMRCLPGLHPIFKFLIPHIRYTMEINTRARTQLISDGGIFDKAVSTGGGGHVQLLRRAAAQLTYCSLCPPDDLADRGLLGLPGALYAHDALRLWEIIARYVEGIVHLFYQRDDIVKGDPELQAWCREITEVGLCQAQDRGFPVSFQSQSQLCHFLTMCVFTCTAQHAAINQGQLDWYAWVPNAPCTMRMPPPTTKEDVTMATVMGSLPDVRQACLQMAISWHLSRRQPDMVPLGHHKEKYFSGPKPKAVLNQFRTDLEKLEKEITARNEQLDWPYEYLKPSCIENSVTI
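Purified human 12hLO (150 nM final) in 25 mM Hepes, 0.01% Triton X-100, pH 7.0 was preincubated 15 min at room temperature with compound. Then 40 uM arachidonic acid was added, 30 min. Hydroperoxide was read by Fe-XO absorbance ratio 573/405 nm.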
HT1080NT lethal = qHTS for induction of synthetic lethality in tumor cells producing 2HG: qHTS for the HT-1080-NT fibrosarcoma cell line; HT-1080-NT fibrosarcoma viability, CellTiter-Glo ATP luminescence, 48 h; Potency, µM (doses to about 46.1 µM), inactives show at the top dose activity, negative = less viability, actives largely listed as cytotoxic; hit rate 1.6% among 360,000; AID 686970, 2013;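 note: NT is the 2HG producing partner of a matched IDH1 knockdown line; potency is the fitted concentration of half-maximal effect; 0% = DMSO-treated cells and -100% = media-only wells without cells; nearly all actives have a fitted effect of over 55% in size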
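Luminescent CellTiter-Glo readout after 48 hours of compound exposure at 37 degrees C defined viability of HT-1080-NT cells. Activity was normalized to DMSO wells and cell-free media wells; concentration-response curves were fitted and assigned curve classes.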
* hit, by the source's call; ? = inconclusive; nt = not tested or not shown; [ ] = another dose, or the depositor's remark. The entries come from a sample that favours hits as a whole. Unless noted, calls come from the whole dose curve; as a rule, active = well fitted curve in the direction sought with a large enough effect; inconclusive = small, poorly fitted or top-dose-only effect, or another doubt; inactive = no such curve, though single readings can be large; an effect the other way counts as inactive or inconclusive. Unless noted, % is set by controls: 0 for no effect and ±100 for the full control effect.

SMILES	HT1080 IDH1KD tx	TDP1 cell CPT	IL1B secr inh	TDP1 cell noCPT	ALOX12 inh	HT1080NT lethal
CCN(CCn1cccn1)Cc1cn[nH]c1-c1ccc(-c2ccccc2)cc1	-15%	?	-22	23µM*	0%	-1%
CCOC(=O)c1cccc(Nc2ncnc3ccc(C)cc23)c1	?	15µM*	-15	21µM*	0%	?
CCN1CCCC1CN(Cc1cc2cc(C)ccc2[nH]c1=O)C(=O)Nc1ccccc1OC (stereo unspecified)	-23%	?	-12	21µM*	17%	-8%
COc1cc2c(cc1OC)C(c1cccc([N+](=O)[O-])c1)N(C(=O)c1ccccc1C(=O)O)CC2 (stereo unspecified)	19%	1%	-58*	-4%	-1%	15%
Cc1ccc(S(=O)(=O)/N=C2/C=C(Sc3ncn[nH]3)C(=O)c3ccccc32)cc1	3.7µM*	0.33µM*	-105*	0.37µM*	nt	18µM*
O=[N+]([O-])c1cccc(-c2ccc(/C=N/NC(=S)Nc3cccc(F)c3)o2)c1	-29%	0%	0	18µM*	285%	?
Cc1ccc(-c2c(C(F)(F)F)nn3c(N4CCN(CCO)CC4)cc(C)nc23)cc1	nt	nt	nt	nt	58%	nt
Cc1nn(-c2ccccc2)c2nc(=O)n(-c3ccccc3)cc12	?	8.2µM*	-7	7.3µM*	0%	-1%
CCCOc1ccccc1OCC(=O)Nc1ccc(S(=O)(=O)N2CCCC2)cc1	1%	?	1	16µM*	4%	-9%
Cc1ccc(CNC(=O)N2CC(n3cc(C(=O)NCC4CC4)nn3)C2)cc1	nt	nt	nt	nt	11%	nt
Cc1ccc(C(=O)Nc2cccc(-c3nnc4n3CCCC4)c2)c(C)c1	nt	nt	nt	nt	-28%	nt
Cc1cccc(NC(=O)Cn2c(=O)n(Cc3ccccc3)c(=O)c3oc4ccccc4c32)c1C	nt	4.6µM*	nt	3.3µM*	-9%	nt
O=C(NCCN1CCN(C(=O)C(c2ccccc2)c2ccccc2)CC1)C(=O)Nc1ccccc1	-8%	?	-1	-29%	-24%	-11%
COc1cccc(N/C=C(\C#N)c2ccc(OCCCF)cc2)c1	13%	18µM*	-52*	?	0%	3%
O=C(CC1CCCCC1)Nc1ccc(-c2ccc3nncn3n2)cc1	?	?	-12	18µM*	0%	?
COc1ccc(CCNC(=O)CCCn2c(=O)c3cccn3c3ccccc32)cc1OC	nt	16µM*	nt	13µM*	-21%	nt
CNC(=O)c1cc(-c2ccccc2)cc2c1OCCN2Cc1cccnc1	nt	nt	nt	nt	19%[176 µM]	nt
CCOc1ccc2nc(N/C(N)=N/C(=S)Nc3ccc(C)c(C)c3)nc(C)c2c1	-1%	-83%	-14	-45%	45µM*	-1%
COc1ccc(OC)c(-c2cc(C(=O)NC(C)c3ccccc3)no2)c1 (stereo unspecified)	nt	4.1µM*	nt	4.1µM*	?	nt
CCOc1ccc(CCNC(=O)C2CCCN(c3nnc(C)c4c(C)n(-c5ccccc5)nc34)C2)cc1 (stereo unspecified)	nt	21µM*	nt	?	-10%	nt
CC(=O)Nc1ccc(NC(=O)CSCc2nc3ccccc3c(=O)[nH]2)cc1	nt	nt	nt	nt	9%	nt
CCc1nnc(NC(=O)CSc2nc3c(c(=O)n2C)SC(C)C3)s1 (stereo unspecified)	-1%	?	23	21µM*	6%[57.4 µM]	-8%
CCOC(=O)c1cc(S(=O)(=O)N2CCN(c3ccc(C(C)=O)cc3)CC2)[nH]n1	nt	18µM*	nt	16µM*	?	nt
CCOc1cc(OCC)cc(C(=O)N2CCC[C@H]2C(=O)N2CCC[C@H]2C(=O)N(C)Cc2ccccc2)c1	17%	6%	17	0.16µM*	?	21%
COc1cccc2cc(C(=O)NCc3ccc(Cl)cc3)c(=O)oc12	0%	3%	4	?	0%	1%
SMILES	HT1080 IDH1KD tx	TDP1 cell CPT	IL1B secr inh	TDP1 cell noCPT	ALOX12 inh	HT1080NT lethal
CC(C)NC(=S)N/N=C/c1ccc([N+](=O)[O-])cc1	nt	nt	nt	nt	6%	nt
Cc1[nH]c2ccccc2c1/C=C(\C#N)C(=O)NC(C)c1ccccc1 (stereo unspecified)	?	-18%	-23	-28%	7.1µM*	5%
CCOP(=O)(OCC)c1nc(-c2ccco2)oc1NCc1ccccc1Cl	nt	nt	nt	nt	-5%	nt
O=S(=O)(c1ccccc1)N1CCN(S(=O)(=O)c2ccc(F)cc2)CC1	-19%	1%	-11	-11%	17%	-20%
CCc1noc(-c2cccn3c(CNC(=O)c4ccccc4F)nnc23)n1	nt	nt	nt	nt	50%	nt
Cc1oc(-c2ccccc2)nc1CC(=O)NC1CCN(CC(N)=O)CC1	nt	nt	nt	nt	1%	nt
CC/C(=C\c1oc2cc3ccccc3cc2[n+]1CC)Nc1ccccc1	?	4.6µM*	-107*	13µM*	-27%	-29%
O=C(c1ccccc1F)N1CCCC2(C1)C(=NC1CCCCC1)NC(=O)N2c1cccnc1 (stereo unspecified)	nt	nt	nt	nt	44%	nt
CC(=O)Nc1cccc(-c2ccnc3c2CC(C(=O)Nc2ccc(C(C)C)cc2)O3)c1 (stereo unspecified)	?	21µM*	-51*	12µM*	-3%	?
